Bioassay records from PubChem BioAssay.
Compounds with a hit are over-represented: about 6.1% of the library has one in this group of screens.
D1 potentiator – human D1 dopamine receptor positive modulation; P21728; HEK293 TREx D1 cells, calcium flux, dopamine EC20 potentiation; potentiation, % at 10 µM; 0.036% of 360,000 active; in the data active means potentiation above about 30%
Target sequence (P21728 whole entry, looked up): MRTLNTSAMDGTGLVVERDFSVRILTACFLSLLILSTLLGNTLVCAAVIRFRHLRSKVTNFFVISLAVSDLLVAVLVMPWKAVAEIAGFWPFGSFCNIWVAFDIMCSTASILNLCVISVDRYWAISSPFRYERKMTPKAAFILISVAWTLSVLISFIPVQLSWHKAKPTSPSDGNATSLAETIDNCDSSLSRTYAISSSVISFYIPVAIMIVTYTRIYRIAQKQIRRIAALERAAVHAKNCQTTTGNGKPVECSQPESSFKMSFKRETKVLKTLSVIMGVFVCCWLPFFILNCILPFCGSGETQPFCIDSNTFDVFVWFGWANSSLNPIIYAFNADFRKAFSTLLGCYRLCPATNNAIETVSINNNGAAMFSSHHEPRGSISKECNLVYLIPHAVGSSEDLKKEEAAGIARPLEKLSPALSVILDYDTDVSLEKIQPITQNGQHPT
D3 ag – D3 dopamine receptor (human) agonism | P35462 | D3R DiscoveRx beta-arrestin cells, luminescence, 90 min | max activation, % | 0.58% of 410,000 active; in the data active means max activation above about 30%
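Cells at 1500/well, incubated overnight, then treated with pinned compounds (dopamine as control) for 90 min at 37 degrees C. DiscoveRx reagent added for 30 - 60 minutes at room temperature; luminescence read.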
D1 ag – agonists of human D1 dopamine receptor. HEK293 T-REx D1 cells, calcium flux, agonist mode. activation, % at 2 µM. 1% of 360,000 active. AID 504660; in the data active means activation above about 30%
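Agonism was scored from calcium flux recorded over 180 s (1 read/s) after pintool compound addition, following a 10-cycle baseline. Cells were inducible force-coupled HEK293 TREx D1, plated overnight at 30 C and loaded with no-wash calcium dye.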
D1 antag – human D1 dopamine receptor antagonism; P21728; HEK293 TREx D1 cells, calcium flux, dopamine EC80; hits give low values; activity change, negative = inhibition, % at 10 µM; 3.2% of 360,000 active; AID 504652; in the data active means activity change below about -30%
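Using tetracycline-induced force-coupled D1 Hek293 cells and a calcium dye, signals were followed for 180 s after compound, then for 180 s after EC80 dopamine, to detect inhibitors.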
DRD3 antagonist – blocks the human D3 dopamine receptor; D3R cells, DiscoveRx beta-arrestin luminescence, antagonist mode; hits give low values; P35462; max response, negative = inhibition, %; 2.5% of 360,000 active; in the data active means max response below about -50%; inconclusive means no clear call, values can overlap the other calls
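Cells expressing the human receptor were seeded at 1500 cells/well, incubated overnight at 37 degrees C in 5% CO2, then exposed to library compounds with dopamine controls for 90 minutes at 37 degrees C before luminescent detection.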
ERG-DNA inh – inhibitors of human ERG Ets domain-DNA interaction | AID 624246 | fluorescence polarization, His-ERG Ets domain / labelled DNA | 0.028% of 370,000 active | Potency, µM (titrated, usually from 76.9 µM), hits mostly inhibitors; active means well fitted inhibition curve with a large enough effect in the polarisation, with a control signal flat; inconclusive means small, poorly fitted or top-dose-only effect, or effect the other way, or a change in a side signal; inactive means no such curve, though single readings can be large or run the other way; the % refers to the polarisation;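 further: polarization taken with two DNA probes labelled with fluorescein and Texas red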
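His-tagged ERG Ets domain (1 uM in the protein solution; 300mM KCl, 50mM Tris-HCl, 1mM EDTA, 1mM DTT, pH 7.5) received compound, then a probe mix of 5 nM fluorescein-DNA and 100nM Texas-615-DNA. Fluorescence polarization was read for both dyes.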
A number is an active result; – = inactive; ? = inconclusive; · = no result given.

SMILES | D1 potentiator | D3 ag | D1 ag | D1 antag | DRD3 antagonist | ERG-DNA inh
Cc1ccccc1CCN(C(=O)CN1C(=O)c2ccccc2S1(=O)=O)C(C(=O)NCC1CCCO1)c1ccncc1 (stereo unspecified) | – | – | – | – | – | –
COc1ccc(NC(=O)c2cnn(-c3ccc(C)cc3)c2-n2cccc2)cc1Cl | – | – | – | -31.0 | · | –
NC(=O)OCC(COC(N)=O)c1ccccc1 | – | – | – | -39.0 | – | –
COc1ccccc1CNCc1ccc(OC)c2ccccc12 | · | – | · | · | – | –
CC(C)C(N)c1csc(Nc2nncc3ccccc23)n1 (stereo unspecified) | · | – | · | · | – | ·
COc1cc(OC)cc(-c2nnc(SCC(=O)N3CCCc4ccccc43)o2)c1 | – | – | – | – | – | –
O=C(/C=C/c1ccccc1)/C=C/c1ccccc1 | – | – | – | – | -58 | –
CC1=CN2C(=N)/C(=C\c3cn(CCCOc4ccccc4)c4ccccc34)C(=O)N=C2S1 | – | – | 31 | – | – | –
Cc1c(C(=O)O)c(O)cc2c1C(=O)c1c(O)c([C@@H]3O[C@H](CO)[C@@H](O)[C@H](O)[C@H]3O)c(O)c(O)c1C2=O | · | – | · | · | -84 | –
Cc1cc(C)nc(SCc2nnc(SCC(=O)Nc3nc(-c4ccccc4)cs3)n2C)n1 | – | – | – | – | – | –
CCCCCCC1CCC(C(=O)Nn2c(C)nc3ccccc3c2=O)CC1 (stereo unspecified) | – | 30 | – | – | – | ·
Cc1cccc(NC(=O)CN2C(=O)C(c3ccccc3)=NC23CCC(C)CC3)c1 (stereo unspecified) | – | – | – | – | · | –
COc1c(Cl)cnn(-c2ccccc2)c1=O | – | – | – | – | – | –
CCCc1cc(=O)[nH]c(-n2[nH]c3c(c2=O)CCCC3)n1 | – | – | 67 | – | – | –
COc1cccc(-c2noc(Cn3nc(C(=O)O)c4ccccc4c3=O)n2)c1 | – | – | – | – | – | –
CCN(C(=O)COC(=O)/C=C/c1c(C)nn(-c2ccccc2)c1C)C1CCS(=O)(=O)C1 (stereo unspecified) | – | – | – | – | – | –
CC(=O)c1ccc(-c2cccc(-c3cc(=O)oc4ccc(C(C)(C)C)cc34)c2)cc1 | · | 39 | · | · | – | –
COC(=O)[C@]12CCCCC=C1N(CCC1=CCCCC1)C(=O)[C@H](CC(=O)N1CCC(c3ccccc3)CC1)C2 | · | – | · | · | – | ·
COc1ccc(C2=CC(c3ccc(C)cc3)n3nnnc3N2)cc1 (stereo unspecified) | – | 32 | – | – | – | –
Cc1c(-c2ccccc2)n(O)[n+]([O-])c1-c1ccccc1 | · | – | · | · | – | ·
CCOc1ccccc1N1CC(c2nc3ccccc3n2CCCOc2ccccc2OC)CC1=O (stereo unspecified) | – | – | – | – | · | –
CN(C)c1ccc(-c2ccnc3c2CC(C)(C(=O)Nc2ccc(Cl)cc2)O3)cc1 (stereo unspecified) | · | – | · | · | – | ·
CCCCN(C)C(=O)c1cn(CC)c2ccc(S(=O)(=O)N(C)C)cc2c1=O | · | – | – | -31 | – | –
CCOC(=O)c1cnc2c(ccc3ccccc32)c1Nc1ccccc1O | – | – | – | -47 | · | –
C[C@@H]1CN([C@@H](C)CO)C(=O)Cc2cc(NC(=O)Nc3cccc4ccccc34)ccc2O[C@@H]1CN(C)Cc1ccc(C(F)(F)F)cc1 | · | – | · | · | -61 | –
SMILES | D1 potentiator | D3 ag | D1 ag | D1 antag | DRD3 antagonist | ERG-DNA inh
O=C(c1ccccc1)c1ccc(OCC(O)CNCc2cccc(Cl)c2)cc1 (stereo unspecified) | – | – | 42.6 | – | – | –
CC1(C)Oc2ccc3ccc(=O)oc3c2/C(=C/NNC(N)=O)C1=O | – | – | – | – | -111.5 | –
S=C(NCc1ccc(Cl)cc1Cl)Nc1ccccc1 | – | – | – | -31 | – | –
CCC(=O)N1CCc2cc(Br)cc(S(=O)(=O)NCC3CCCN3CC)c21 (stereo unspecified) | – | – | – | – | – | –
CCOC(=O)c1c(C)[nH]c(NC(=O)NNC(=O)c2ccccc2Cl)c1C | – | – | – | -31 | – | –
O=C(COc1cccnc1[N+](=O)[O-])N1CCN(S(=O)(=O)c2ccccc2)CC1 | – | – | – | – | – | –
CCCCn1nnnc1C(CCSC)N1CCN(C/C=C/c2ccccc2)CC1 (stereo unspecified) | · | – | · | · | -121.6 | ·
O=S1(=O)[C@H]2C[C@H](CO)O[C@@]2(CO)CN1Cc1ccc(-c2cccc(Cl)c2)cc1 | · | – | · | · | – | –
O=C(CSc1nc2ncccc2[nH]1)Nc1c(F)cc(F)cc1Br | – | – | – | – | -58 | –
O=C(N/N=C/c1ccccc1)c1[nH]c2ccc(Br)cc2c1-c1ccccc1 | – | – | – | – | -89 | –
CN(C)S(=O)(=O)c1ccc(NC(=O)C2COc3ccccc3O2)cc1 (stereo unspecified) | – | – | – | – | – | –
CCC(c1nnnn1-c1ccc2c(c1)OCCO2)N1CCN(c2ccc(OC)cc2)CC1 (stereo unspecified) | · | – | · | · | – | ·
O=C(O)c1nccnc1C(=O)N1CCN(c2ccccc2)CC1 | – | – | – | – | ? | –
Cc1cc(C)n(C(=O)c2cccc(S(=O)(=O)N3CCOCC3)c2)n1 | – | – | – | – | – | –
COc1ccc(C(=O)NCC(=O)N2CCc3ccccc3C2)cc1 | – | – | – | – | – | –
COc1ccc(CCNC(=O)Cn2c(=O)cnc3ccccc32)cc1 | – | – | – | – | – | –
Cc1ccc(-n2c(CCC(=O)O)ccc2-c2cccs2)cc1Cl | – | – | – | -57 | · | ?
O=C(Cn1nc(Cc2cccnc2)c2ccccc2c1=O)N1CCN(c2ccccn2)CC1 | – | – | – | – | – | –
COc1ccc(/C=N/Nc2nn3cnnc3c3ccccc23)cc1 | – | – | – | – | – | –
Cc1ccc(-c2nnc(SCCOc3ccccc3)o2)cc1 | – | – | 81 | – | · | –
O=C(Oc1cc(=O)oc2c1c(=O)n1c3c(cccc23)CC1)c1ccc(F)cc1 | – | – | – | -45 | – | –
